Reference: PubChem BioAssay AID493191 (Broad Institute, 2011)
Screen size: about 1,300 compounds; about 330 (25%) were called active. No rule for the calls is given here. The list is a sample of the results. Entries with a potency or affinity are not part of this list.

test: MALME3 melanoma cell viability loss, dose response, orthogonal assay for MITF inhibitor project, CellTiter-Glo, cherry-picked (AID 493191); details: CellTiter-Glo luminescence, 24 h; series mostly up to 35 µM

| SMILES | outcome |
| --- | --- |
| OCCNc1c2ccccc2nc2ccccc12 | inactive |
| Clc1ccc(-c2noc(CN3CCOCC3)n2)cc1 | inactive |
| NNC(=O)Cn1c(SCc2ccccc2)nc2ccccc21 | inactive |
| COc1ccc(N/C=C\C(=O)c2ccc3ccccc3c2)cc1 | inactive |
| O=C(Nc1ccc([N+](=O)[O-])cc1)c1ccccc1 | inactive |
| COc1ccc(-c2csc(Nc3ccccn3)n2)cc1OC | inactive |
| Cc1ccccc1NCc1nc2ccccc2n1C | inactive |
| O=C(c1cc2ccccc2oc1=O)N1CCN(c2ncccn2)CC1 | inactive |
| N#C/C(=C\c1ccc(OCc2ccc(C(=O)O)cc2)cc1)C(=O)N1CCOCC1 | inactive |
| N#Cc1nc(/C=C/c2ccccc2)oc1NCCCN1CCOCC1 | inactive |
| CCN1CCN(c2ccc(Nc3ccnc4ccccc34)cc2)CC1 | inactive |
| CCn1c(C)cc(C(=O)CN2C(=O)c3ccccc3S2(=O)=O)c1C | inactive |
| Cc1ccc(SCc2cn3cc(Cl)ccc3n2)cc1 | inactive |
| Cc1ccc(-c2c[n+](Cc3cccc(Cl)c3)c3n2CCC3)cc1 | inactive |
| CCN(CC(=O)Nc1ccc2c(c1)OCCO2)C(=O)c1ccc([N+](=O)[O-])s1 | inactive |
| CC(OC(=O)c1ccc([N+](=O)[O-])s1)C(=O)NC1CCCCC1C (stereo not drawn) | inactive |
| CCOC(=O)Cn1c(=NC(=O)c2ccc([N+](=O)[O-])s2)sc2ccccc21 | inactive |

| SMILES | outcome |
| --- | --- |
| O=[N+]([O-])c1ccc(/C=N/n2c(CO)nc3ccccc32)s1 | inactive |
| Nc1nc2ccccc2n1/N=C/c1ccc(-c2ccccc2)o1 | inactive |
| C=CCn1c(C)cc(C(=O)CN2C(=O)c3ccccc3S2(=O)=O)c1C | inactive |
| Cn1c(/C=C/c2cccc([N+](=O)[O-])c2)c([N+](=O)[O-])c(=O)n(C)c1=O | inactive |
| Nc1ccc(-c2cc3ccccc3c(=O)o2)cc1 | inactive |
| Cn1c(COc2ccccc2Br)nc2ccccc21 | inactive |
| O=C(CN1CCCCC1)Nc1scc2c1c(=O)oc1ccccc12 | inactive |
| CCc1ccc(-c2cc(C(=O)Nn3cnnc3)c3ccccc3n2)cc1 | inactive |
| Cc1cn(CCC(=O)Nc2ccccc2N2CCOCC2)c2ccccc12 | inactive |
| O=C(Nc1ccccc1N1CCOCC1)c1ccc([N+](=O)[O-])o1 | inactive |
| FC(F)(F)Oc1ccc(-c2cn3cccnc3n2)cc1 | inactive |
| CCN(CCO)c1ccc(N=Nc2cc(C)[nH]n2)cc1 | inactive |
| COc1cc(/C=C/C(=O)c2ccc3c(c2)OCCO3)cc(Br)c1OCC(=O)N(C)C | inactive |
| COCc1cc(C)nc2sc(C(=O)Nc3ccc(OC)cc3)c(N)c12 | inactive |
| Cc1ccccc1-c1nc(CN2CCC(C(=O)NCCCN3CCCC(C)C3)CC2)c(C)o1 (stereo not drawn) | inactive |
| Cc1cc(C)c2nc(N3CCC(C(=O)NCCCN4CC(C)CC(C)C4)CC3)sc2c1 (stereo not drawn) | inactive |
